Assay results from PMC4552634, “A New Set of Chemical Starting Points with Plasmodium falciparum Transmission-Blocking Potential for Antimalarial Drug Discovery” (PLoS ONE, 2015).
Where two headings read alike, the source gives them in different places. The campaign covered roughly 13,000 compounds. About 3,200 (25%) showed an effect of 50% or more. Some of the results follow.

Tested on: P. falciparum stage V gametocytes
Set-up: BacTiter-Glo ATP luminescence viability of purified stage V gametocytes in 384-well plates, per cent inhibition versus DMSO
Conditions: 48 h, 5 µM, inhibitor

SMILES | % Inhibition [%] | % Inhibition (% Inhibition) [%]
Cc1nc(-c2ccc(-c3ccc(NC(=O)c4coc5ccc(N6CC(C)NC(C)C6)cc45)cc3)c(C)c2)no1 (stereo not drawn) [TCMDC-141309] | -4.933 | 
Cc1ccc2nc(-c3ccc(C=CC(=O)NCc4ccc(Cl)c(Cl)c4)cc3)[nH]c2c1 [TCMDC-140402] | -29.51 | 
O=C(Nc1cccc(-c2cccc(-c3nc4ccccc4[nH]3)c2)c1)NC1CC1c1ccccc1 (stereo not shown) [TCMDC-133253] |  | -2.475
CS(=O)(=O)c1ccc2c(c1)CCN(CCC1CCC(NC(=O)C(=Cc3ccc(Cl)cc3Cl)c3ccc(-c4ccccc4)cc3)CC1)CC2 (stereo not drawn) [TCMDC-141426] | -11.75 | 
COc1cc(Nc2nccc(N3CCC(NS(=O)(=O)c4ccc(NC(C)=O)cc4)CC3)n2)cc(OC)c1OC [TCMDC-133634] | -31.03 | 
COc1ccc(NC(=O)CCNc2cc(C)nc(NCCOc3ccccc3)n2)cc1 [TCMDC-134876] | 16.63 | 
N=C(NCCCc1ccccc1)c1cccc(C(=N)NCCCc2ccccc2)n1 [TCMDC-137453] | 100.2 | 
O=C(Nc1cc(C(F)(F)F)cc(C(F)(F)F)c1)c1cc(Cl)ccc1O [TCMDC-125465] | 22.2 | 
Cc1cc(N2CCN(C)CC2)nc2ccc(NC(=O)c3cccc(N(C)C)c3)cc12 [TCMDC-124449] | 4.693 | 
CC1=C(C(=O)Nc2cc3cn[nH]c3cc2F)C(c2cccc(NS(C)(=O)=O)c2)CC(=O)N1 (stereo not drawn) [TCMDC-136177] | 35.05 | 
CCCCc1ccc(NC(=O)Nc2ccc3c(c2)CCNCC3)cc1 [TCMDC-141500] | 0.2373 | 
COc1ccc(C2CCN(CCN3CCC(NC(=O)c4ccc(-c5cccc(C(F)(F)F)c5C(F)(F)F)cc4)CC3)CC2)c(OC)c1 [TCMDC-135427] | -31.75 | 
NS(=O)(=O)NCCCN1CCN(c2ccccc2)CC1 [TCMDC-141997] | 27.05 | 
CCCc1cc(Cc2cnc(N)nc2N)c2cccnc2c1OC [TCMDC-138034] | 13.25 | 
Cc1ccc(Cc2c(C)nc3nc(N)nc(N)c3c2C)cc1 [TCMDC-137657] | -7.172 | 
Nc1nccc2ccc(-c3ccc4nccn4c3)cc12 [TCMDC-133425] | 49.74 | 
CC(=O)N[C@H](C(=O)Nc1cccc(-c2ccc(-c3nc4cccc(C)c4[nH]3)s2)c1)C(C)C [TCMDC-136855] | 31.89 | 
Cc1cc(CNCCCCCCNCc2ccc(Cl)cc2)ccc1O [TCMDC-140414] | 43.51 | 
COc1cc2[nH]c(-c3ccc(O)cc3)c(C)c(=O)c2c(OC)c1OC [TCMDC-137449] | 59.36 | 
CSc1cccc(NC(=O)Nc2ccc(I)c(OCCN(C)C)c2)c1 [TCMDC-139123] | 6.817 | 
Cc1cc(NCCCCCCN)nc(Nc2ccc(Cl)cc2)n1 [TCMDC-138191] | 54.5 | 
Cc1cc(OCCCN2CCCCC2C)ccc1NC(=O)COc1ccc(Cl)cc1C(=O)c1cc(Cl)cc(C#N)c1 (stereo not shown) [TCMDC-134727] | 73.35 | 
COc1cc(C)nc2ccc(NC(=O)c3cc([N+](=O)[O-])cc([N+](=O)[O-])c3)cc12 [TCMDC-139382] | 32.9 | 
Cc1[nH]c(C)c(-c2ccc(OCc3ccc(OC(F)(F)F)cc3)nc2)c(=O)c1Cl [TCMDC-135271] | 11.85 | 

SMILES | % Inhibition [%] | % Inhibition (% Inhibition) [%]
O=C(Nc1nc2cc(S(=O)(=O)NCCc3ccc(F)cc3)ccc2n1CCCn1ccnc1)c1ccc(Cl)cc1 [TCMDC-141626] | 16.98 | 
CN(C)CCN(Cc1ccc(-c2ccc(CNCCc3ccccc3)cc2)nc1)C(=O)CCC1CCCC1 [TCMDC-141402] | 63.7 | 
CC(C)c1ncc(-c2ccncc2)c(C2CCC(CNC(=O)c3ccncc3)CC2)n1 (stereo not drawn) [TCMDC-124824] | 1.29 | 
CCCCCCCN(Cc1ccc(OC(C)(C)C(=O)OCC)cc1)C(=O)Cc1ccc(F)cc1F [TCMDC-131920] | 13.51 | 
Cc1cc(N(C)C2CCN(C)CC2)nc(Nc2ccc(Cl)cc2)n1 [TCMDC-132418] | 22.03 | 
COc1ccc2nccc(N3CCC(NCc4ccc5c(n4)NC(=O)CS5)CC3)c2n1 [TCMDC-134652] | 3.663 | 
CN1CCN(Cc2c(O)ccc3c(=O)c(Oc4ccc(C(C)(C)C)cc4)c(C(F)(F)F)oc23)CC1 [TCMDC-125699] | 17.84 | 
COc1ccc2nccc([C@@H](O)CN3CCC(NCc4cc5ccccc5o4)CC3)c2c1 [TCMDC-140521] | 12.09 | 
C=CCc1cc(Cc2cnc(N)nc2N)c2ccc(C)nc2c1OC [TCMDC-137891] | -15.21 | 
Cc1cnc(NC(=O)c2cn(-c3ccccc3)nc2-c2cccs2)s1 [TCMDC-124433] | 10.72 | 
CN1CCCN(c2ccnc3cc4c(cc23)N(C(=O)c2ccc(Cl)cc2Cl)CC4)CC1 [TCMDC-140241] | 126.7 | 
CN1CCN(c2nc(NCCNc3ccc([N+](=O)[O-])cc3)c3ccccc3n2)CC1 [TCMDC-124567] | 35.05 | 
COc1ccc2ncc(F)c(CCN3CC4CCCC4(CNCc4ccc5c(n4)NC(=O)CS5)C3)c2n1 (stereo not shown) [TCMDC-136065] | 28.02 | 
Clc1cnc2ccc3c(c2c1CCN1CCC(NCc2cc4c(cn2)OCCO4)CC1)OCCO3 [TCMDC-134566] | 24.75 | 
Cn1c2c(c3ccccc31)CN(CCC1(c3ccc(Cl)c(Cl)c3)CN(C(=O)c3ccccc3)CCO1)CC2 (stereo not shown) [TCMDC-135562] | -29.91 | 
N=C(N)c1ccc(C(=O)Nc2cccc(C(=N)N)c2)cc1 [TCMDC-137804] | 7.039 | 
CCCCN(CCCC)CCCN(CCCN(CCCC)CCCC)c1cc(C)nc(Nc2ccc(Br)cc2)n1 [TCMDC-138004] | 92.54 | 
Nc1ncnc2cc(-c3cccc(S(N)(=O)=O)c3)sc12 [TCMDC-135294] | -17.5 | 
O=C(c1ccc([N+](=O)[O-])o1)N1CCN(c2nc3c(F)cc(F)cc3s2)CC1 [TCMDC-125149] | 102.2 | 
CC(C)Cc1ccc(N2CCN(CCCCNC(=O)c3ccc(NC(=O)c4cc(C(F)(F)F)cc(C(F)(F)F)c4)cc3)CC2)cc1 [TCMDC-138252] | 6.749 | 
Cc1cccc2nc(-c3cccc(-c4cccc(CNCc5ccc(S(C)(=O)=O)cc5)c4)c3)[nH]c12.O=C(O)C(F)(F)F [TCMDC-132896] | -8.61 | 
CCCCC(CC)NC(=O)[C@H]1CNCCN1C(=O)CCCc1ccccc1 (stereo partly shown) [TCMDC-141269] | -15.01 | 
CN1C(=O)[C@H](NC(=O)[C@@H](Cc2ccccc2)NC(=S)Nc2ccccc2)N=C(c2ccccc2)c2ccccc21 [TCMDC-132115] | 12.99 | 
Cc1[nH]c2ccccc2c1C1=CCN(CCN2CCOc3c(Br)cccc3C2=O)CC1 [TCMDC-140965] | -7.337 | 

SMILES | % Inhibition [%] | % Inhibition (% Inhibition) [%]
Cc1ccc(Nc2nccc(Nc3ccc4c(c3)nc(Nc3cc(C(C)(C)C)on3)n4C)n2)cc1S(C)(=O)=O [TCMDC-141889] | 96.33 | 
FC(F)(F)c1cc(C(F)(F)F)c2cc(CNCCCNc3nc4ccccc4[nH]3)[nH]c2c1 [TCMDC-139965] | -11.18 | 
O=C(NCCCCN1CCC(c2ccc3c(c2OCC2CC2)CCCC3)CC1)c1ccc(NC(=O)c2ccc(Cl)cc2)cc1 [TCMDC-138584] | 71.88 | 
Cc1[nH]c(C)c(-c2ccc(C(=O)c3ccc(Cl)cc3)cc2)c(=O)c1Cl [TCMDC-137413] | 70.39 | 
COc1ccc2nccc([C@@H](O)CN3CCC(NCc4nc5cc(F)ccc5o4)CC3)c2c1 [TCMDC-140783] | -5.365 | 
O=C(Nc1ccc(Oc2ccccc2)cc1)N[C@@H](Cc1ccc(O)cc1)C(=O)NC1CCN(Cc2ccc(O)c([N+](=O)[O-])c2)C1 (stereo partly shown) [TCMDC-140421] | 0.03751 | 
COc1ccc(-c2cccc(NC(=O)c3ccc(C#N)cc3)c2)cc1CN1CCN(C)CC1 [TCMDC-132612] | -15.47 | 
O=C(Nc1ccc(-c2csc(-c3nc4ccccc4[nH]3)c2)cc1)Nc1ccc(F)c(F)c1F [TCMDC-133221] | 23.86 | 
Oc1ccc(CCNc2nc(NCc3ccccc3-c3ccc(F)cc3)nc(N3CCNCC3)n2)cc1 [TCMDC-133783] | 11.92 | 
CC1CC(C)CN(S(=O)(=O)c2cc(C(=O)Nc3cccc([N+](=O)[O-])c3)ccc2Br)C1 (stereo not shown) [TCMDC-124626] | -10.68 | 
COc1ccc(OCCCN2CCCCC2)cc1S(=O)(=O)c1ccc(OCc2ccc(C(F)(F)F)cc2)cc1 [TCMDC-132410] | 92.2 | 
O=C(NCC1CC1)C1Cc2c([nH]c3ccc(Br)cc23)C2(CCN(CCc3ccccc3)CC2)N1 (stereo not shown) [TCMDC-141180] | -28.21 | 
CN(C)c1ccc(C2(c3ccccc3)N=C(N)N(CCCc3ccccc3)C2=O)cc1 (stereo not shown) [TCMDC-136715] | -12.92 | 
CN(C)CC1CCCN1Cc1ccccc1-c1cnn(C)c(=O)c1Oc1cccc(C#N)c1 (stereo not drawn) [TCMDC-135097] | -59.69 | 
COc1cc2nc(N3CCC(CNC(=O)c4ccc(-c5ccc(C(=O)N(C)C)cc5OCCN(C)C)cc4)CC3)nc(N)c2cc1OC [TCMDC-138760] | 100.1 | 
COc1ccc(CNCc2ccc(F)cc2)cc1-c1ccc(S(=O)(=O)NCCN2CCCC2)c(C)c1 [TCMDC-132224] | 105.7 | 
CCCNCc1ccc(-c2ccc(CN(CCOC)C(=O)c3nn(-c4ccccc4)nc3C)cc2)nc1 [TCMDC-141549] | 77.73 | 
COc1ccc(NC(=O)N2CCN(CCCCCNC(=O)/C=C/c3ccc(C(F)(F)F)cc3)CC2)cc1Cl [TCMDC-136097] | -39.25 | 
CC(C)N1CCN(CCCNc2c3ccccc3nc3ccccc23)CC1 [TCMDC-137547] | 96.57 | 
CCCc1c(C(=O)NC2CCC(CN3CCC(c4c[nH]c5ccccc45)CC3)CC2)cnn1-c1ccc(Cl)cc1 (stereo not shown) [TCMDC-140261] | 29.96 | 
Nc1ncc(-c2ccccc2)cc1-c1nc2cc(Cl)c(F)cc2[nH]1 [TCMDC-138783] | -16.12 | 
Nc1c2ccccc2nc2ccc(Cl)cc12 [TCMDC-132029] | 93.03 | 
